GFP response, % of DMSO data for 19 molecules are collected here from PubChem BioAssay.

This assay can be described thus: TOR pathway CIT2 reporter hit retest – S. cerevisiae, GFP fusion, cherry picks, mother/daughter gates, confirmation (AID 2274). The note with it: S. cerevisiae CIT2-GFP strain, flow cytometry, 3 h; measured here: daughter cell gate; at 10 µM; stronger effect = higher value. A general note: A flow cytometer gives signals particle by particle.
Turning to `COC(=O)Cn1cc(/C=C/c2cc[n+](C)cc2)c2ccccc21`, the GFP response, % of DMSO was determined as 105%. The same measure for `C=CCNC(=S)N/N=C(\C)c1cccc(OC)c1`: 96.4%; for `COc1cccc(-c2nnc(NC(=O)c3ccc(S(=O)(=O)N4CCOCC4)cc3)o2)c1`: 99.3%. In the case of `CCc1ccc(CNC(=O)CCC(=O)N2Cc3cccc(OC)c3Oc3ncccc32)cc1` it was 105%; in that of `N#C/C(=C\c1c(N2CCCCCC2)nc2ccccn2c1=O)C(=O)NCc1ccco1`, 99.1%; in that of `C=CCn1c(=O)c(C(=O)NCCc2ccccc2)c(O)c2ccccc21`, 99.1%. The same measure for `CCOC(=O)COc1c(Cl)cc(/C=C2\N=C(C)OC2=O)cc1OC`: 105%; for `CCOc1ccccc1/C=C/C(=O)c1ccc(Cl)cc1`: 103%. Turning to `Cc1c([N+](=O)[O-])cnc(Sc2ccccc2)c1[N+](=O)[O-]`, the GFP response, % of DMSO was 101%.

`O=C(COC(=O)c1ccc(NS(=O)(=O)c2cccs2)cc1O)Nc1nc2ccccc2s1` showed a GFP response, % of DMSO of 98.1%. The same measure for `COc1ccc(Sc2ncnc3onc(C)c23)cc1`: 99.3%; for `Cc1ccc(S(=O)(=O)N2C3C=CC(C3)C2C(=O)O)cc1` (centres undefined): 97.6%; for `Cc1ccc(C(C[N+](=O)[O-])Sc2ccc(N)cc2)cc1` (centres undefined): 103%.

Regarding `CCOc1ccc(N2C(=O)CC(SCCN)C2=O)cc1` (centres undefined), the GFP response, % of DMSO is 99.1%.

On to `O=C(O)Cc1sc(Nc2ccccc2)nc1-c1cccs1`, for which the GFP response, % of DMSO turned out to be 104%.

Molecule `COc1ccccc1-c1noc(CCC(=O)Nc2cccc(C(F)(F)F)c2)n1` displayed a GFP response, % of DMSO of 101%. Molecule `Cn1cc(/C=C/c2cc[n+](C)cc2)c2cc(Cl)ccc21` gave a GFP response, % of DMSO of 128%.

As to `COc1cccc(-c2noc(-c3cccnc3)n2)c1`, the GFP response, % of DMSO worked out at 105%. The same measure for `COc1ccc(-c2ccc(SCC(=O)N3c4ccccc4CC3C)nn2)cc1OC` (centres undefined): 96.4%.
